# Reference: PubChem BioAssay AID1159580 (chemical genetic matrix, 2015)
# “And” between values parts separate entries of the source, which are not always exact repeats. Equal values may be shown once. Among all 5,500 compounds or so, about 2,000 (36%) were called active. Not shown: some 18% with an inconclusive outcome. No stated cut-off is given here; in the data, active means normalized growth mostly below about 0.91 (no sharp cut-off); inconclusive means no clear call, values can overlap the other calls; inactive means mostly above about 0.92. Some of the results follow.
# Assay: chemical genetic growth profiling, strain panel (AID 1159580);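 further: tested at 20 µM; growth read once vehicle control cultures reached saturation at 30 °C; 1 = growth at the plate median or of vehicle wells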
# Conditions: S. cerevisiae deletion strains, growth OD
smiles,measurement,setting,value
COc1ccc(-c2coc3c(O)c(OC)ccc3c2=O)cc1,normalized growth,"locus YAL021C, strain ccr4, stronger effect = lower value",0.907 (inactive)
same,normalized growth,"locus YAL026C, strain drs2, stronger effect = lower value",0.944 (inactive)
same,normalized growth,"locus YAL030W, strain snc1, stronger effect = lower value",0.966 (inactive)
same,normalized growth,"locus YBL061C, strain skt5, stronger effect = lower value",0.983 (inactive)
same,normalized growth,"locus YBR009C, strain hhf1, stronger effect = lower value",0.887 (active)
same,normalized growth,"locus YBR021W, strain FUR4, stronger effect = lower value",0.818 (active)
same,normalized growth,"locus YBR023C, strain chs3, stronger effect = lower value",0.887 (active)
same,normalized growth,"locus YBR171W, strain sec66, stronger effect = lower value",0.957 (inactive)
same,normalized growth,"locus YBR229C, strain ROT2, stronger effect = lower value",0.905 (active)
same,normalized growth,"locus YBR231C, strain swc5, stronger effect = lower value",0.893 (active)
same,normalized growth,"locus YBR279W, strain paf1, stronger effect = lower value",0.977 (inactive)
same,normalized growth,"locus YCL011C, strain gbp2, stronger effect = lower value",0.927 (inactive)
same,normalized growth,"locus YCL016C, strain dcc1, stronger effect = lower value",0.877 (active)
same,normalized growth,"locus YCL029C, strain bik1, stronger effect = lower value",0.914 (inactive)
same,normalized growth,"locus YCL069W, strain vba3, stronger effect = lower value",0.945 (inactive)
same,normalized growth,"locus YCR088W, strain abp1, stronger effect = lower value",0.973 (inactive)
same,normalized growth,"locus YDL005C, strain med2, stronger effect = lower value",1.01 (inactive)
same,normalized growth,"locus YDL035C, strain GPR1, stronger effect = lower value",0.874 (inactive)
same,normalized growth,"locus YDL040C, strain nat1, stronger effect = lower value",0.987 (inactive)
same,normalized growth,"locus YDL074C, strain BRE1, stronger effect = lower value",0.786 (inactive)
same,normalized growth,"locus YDL101C, strain DUN1, stronger effect = lower value",0.932 (inactive)
same,normalized growth,"locus YDL185W, strain tfp1, stronger effect = lower value",0.888 (active)
same,normalized growth,"locus YDL192W, strain arf1, stronger effect = lower value",0.837 (active)
same,normalized growth,"locus YDR001C, strain nth1, stronger effect = lower value",1 (inactive)
same,normalized growth,"locus YDR069C, strain doa4, stronger effect = lower value",1 (inactive)
same,normalized growth,"locus YDR101C, strain arx1, stronger effect = lower value",0.863 (active)
same,normalized growth,"locus YDR137W, strain rgp1, stronger effect = lower value",0.696 (active)
same,normalized growth,"locus YDR159W, strain sac3, stronger effect = lower value",0.797 (active)
same,normalized growth,"locus YDR162C, strain NBP2, stronger effect = lower value",0.755 (active)
same,normalized growth,"locus YDR195W, strain ref2",1.01 (inactive)
same,normalized growth,"locus YDR297W, strain sur2, stronger effect = lower value",0.967 (inactive)
same,normalized growth,"locus YDR318W, strain mcm21, stronger effect = lower value",0.871 (active)
same,normalized growth,"locus YDR334W, strain swr1, stronger effect = lower value",0.96 (inactive)
same,normalized growth,"locus YDR335W, strain msn5, stronger effect = lower value",0.93 (inactive)
same,normalized growth,"locus YDR388W, stronger effect = lower value",0.944 (inactive)
same,normalized growth,"locus YDR392W, strain spt3, stronger effect = lower value",0.383 (active)
same,normalized growth,"locus YDR502C, strain sam2, stronger effect = lower value",0.936 (inactive)
same,normalized growth,"locus YEL003W, strain gim4, stronger effect = lower value",0.944 (inactive)
same,normalized growth,"locus YEL037C, strain rad23, stronger effect = lower value",0.959 (inactive)
same,normalized growth,"locus YEL061C, strain CIN8 (second series), stronger effect = lower value",0.963 (inactive)
same,normalized growth,"locus YEL061C, strain CIN8, stronger effect = lower value",0.931 (inactive)
same,normalized growth,"locus YER015W, strain faa2, stronger effect = lower value",0.939 (inactive)
same,normalized growth,"locus YER016W, strain bim1, stronger effect = lower value",0.966 (inactive)
same,normalized growth,"locus YER110C, stronger effect = lower value",0.904 (inactive)
same,normalized growth,"locus YER111C, strain swi4, stronger effect = lower value",0.993 (inactive)
same,normalized growth,"locus YER155C, strain BEM2 (second series), stronger effect = lower value",0.54 (active)
same,normalized growth,"locus YER155C, strain BEM2, stronger effect = lower value",0.942 (inactive)
same,normalized growth,"locus YER167W, strain BCK2, stronger effect = lower value",0.87 (active)
same,normalized growth,"locus YFR010W, strain ubp6, stronger effect = lower value",1 (inactive)
same,normalized growth,"locus YGL078C, strain dbp3, stronger effect = lower value",0.959 (inactive)
same,normalized growth,"locus YGL086W, strain mad1, stronger effect = lower value",0.862 (active)
same,normalized growth,"locus YGL167C, strain pmr1, stronger effect = lower value",0.976 (inactive)
same,normalized growth,"locus YGL173C, strain kem1, stronger effect = lower value",0.97 (inactive)
same,normalized growth,"locus YGL227W, strain vid30, stronger effect = lower value",0.983 (inactive)
same,normalized growth,"locus YGL240W, strain doc1, stronger effect = lower value",0.851 (active)
same,normalized growth,"locus YGL248W, strain PDE1, stronger effect = lower value",0.906 (inactive)
same,normalized growth,"locus YGL253W, strain hxk2, stronger effect = lower value",0.954 (inactive)
same,normalized growth,"locus YGR135W, strain pre9, stronger effect = lower value",0.916 (inactive)
same,normalized growth,"locus YGR252W, strain gcn5, stronger effect = lower value",0.781 (inactive)
same,normalized growth,"locus YHR013C, strain ard1, stronger effect = lower value",0.966 (inactive)
same,normalized growth,"locus YHR027C, strain rpn1, stronger effect = lower value",0.98 (inactive)
same,normalized growth,"locus YHR030C, strain SLT2, stronger effect = lower value",0.943 (inactive) and 1.02 (inactive)
same,normalized growth,"locus YHR079C, strain IRE1 (second series), stronger effect = lower value",0.955 (inactive)
same,normalized growth,"locus YHR079C, strain IRE1, stronger effect = lower value",1.01 (inactive)
same,normalized growth,"locus YHR094C, strain hxt1, stronger effect = lower value",0.941 (inactive)
same,normalized growth,"locus YHR129C, strain ARP1, stronger effect = lower value",0.907 (active)
same,normalized growth,"locus YHR142W, strain chs7, stronger effect = lower value",0.832 (active)
same,normalized growth,"locus YHR200W, strain rpn10, stronger effect = lower value",0.902 (active)
same,normalized growth,"locus YIL066C, strain RNR3, stronger effect = lower value",0.757 (active)
same,normalized growth,"locus YIL073C, strain SPO22, stronger effect = lower value",0.824 (inactive)
same,normalized growth,"locus YIL125W, strain kgd1, stronger effect = lower value",0.948 (inactive)
same,normalized growth,"locus YIR030C, strain dcg1, stronger effect = lower value",0.944 (inactive)
same,normalized growth,"locus YJL092W, strain hpr5, stronger effect = lower value",0.982 (inactive)
same,normalized growth,"locus YJL095W, strain BCK1 (second series), stronger effect = lower value",0.959 (inactive)
same,normalized growth,"locus YJL095W, strain BCK1, stronger effect = lower value",0.757 (active) and 1 (inactive)
same,normalized growth,"locus YJL115W, strain asf1, stronger effect = lower value",0.943 (inactive)
same,normalized growth,"locus YJL129C, strain trk1, stronger effect = lower value",0.731 (active)
same,normalized growth,"locus YJL134W, strain LCB3, stronger effect = lower value",0.937 (inactive)
same,normalized growth,"locus YJL154C, strain vps35, stronger effect = lower value",0.974 (inactive)
same,normalized growth,"locus YJL164C, strain tpk1, stronger effect = lower value",0.941 (inactive)
same,normalized growth,"locus YJL166W, strain qcr8, stronger effect = lower value",0.828 (active)
same,normalized growth,"locus YJL168C, strain set2, stronger effect = lower value",0.954 (inactive)
same,normalized growth,"locus YJL187C, strain SWE1 (second series), stronger effect = lower value",0.904 (inactive)
same,normalized growth,"locus YJR066W, strain TOR1, stronger effect = lower value",0.959 (inactive)
